D2 antag: antagonists of human D2 dopamine receptor; inhibition, % at 10 µM; 340,000 tested, 2% active; P14416; HEK293 TREx D2 cells, calcium flux, dopamine EC80; in the data active = inhibition above about 30%; inactive = below that, where a call was filed; also: 0% is about no effect
Target sequence (P14416 whole entry, looked up): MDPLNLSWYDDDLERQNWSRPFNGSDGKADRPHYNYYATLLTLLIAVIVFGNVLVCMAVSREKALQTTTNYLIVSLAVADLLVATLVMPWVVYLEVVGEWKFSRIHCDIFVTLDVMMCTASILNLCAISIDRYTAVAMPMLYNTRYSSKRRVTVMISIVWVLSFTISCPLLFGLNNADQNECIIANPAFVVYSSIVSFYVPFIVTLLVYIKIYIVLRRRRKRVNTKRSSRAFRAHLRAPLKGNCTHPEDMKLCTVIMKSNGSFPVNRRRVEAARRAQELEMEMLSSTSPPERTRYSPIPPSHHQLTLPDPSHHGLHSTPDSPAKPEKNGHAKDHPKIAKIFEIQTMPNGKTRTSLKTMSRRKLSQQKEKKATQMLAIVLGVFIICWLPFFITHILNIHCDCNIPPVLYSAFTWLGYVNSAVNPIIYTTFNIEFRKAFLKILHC
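In this primary screen, negative modulation is detected by tracking calcium flux after an EC80 dopamine challenge in inducible HEK293 T-REx D2 cells preexposed to test compound for 180 s.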
D2 PAM-1: potentiates the human D2 dopamine receptor allosterically; DiscoveRx D2 beta-arrestin cells, luminescence, 90 min; 100% = 57 uM dopamine signal; potentiation, % (test concentration not listed); 360,000 tested, 0.23% active; in the data active = potentiation above about 50%; inconclusive = mostly about 30% to 49%
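PathHunter D2 cells, attached overnight at 37 deg C, received compound in DMSO plus dopamine at EC20 (50 nM final) for 90 min at 37 deg C. Beta-arrestin recruitment was read as luminescence after 1 h with detection reagent at ambient temperature.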
D2 ag-1: human D2 receptor agonism in beta-arrestin assay | P14416 | DiscoveRx PathHunter D2 beta-arrestin, luminescence, 90 min; 100% = 57 uM dopamine signal | activation, % (concentration not given with the values) | 360,000 tested, 0.084% active; in the data active = activation above about 40%; inconclusive = between about 15% and that limit
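Agonist mode: compounds alone added to overnight-plated D2 PathHunter cells for 90 min at 37 C, with 57 uM final dopamine (EC100) defining full response. Beta-arrestin recruitment detected by chemiluminescent reagent, read after 1 h at ambient temperature.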
D2 PAM-2: D2 dopamine receptor (human) potentiation. HEK293 T-REx D2, calcium flux, EC20 dopamine potentiation. potentiation, % at 10 µM. 340,000 tested, 0.34% active;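 active = potentiation over 3 SD above the plate norm, cut at about 30% in these data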; also: 0% is about no effect
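Tetracycline-induced Hek293 Trex D2 cells, force-coupled to calcium, loaded with no-wash calcium dye. Compound added with 180 s kinetic read for agonism, then EC20 dopamine and a further 180 s read for potentiation.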
D2 ag-2: agonists of human D2 dopamine receptor. 340,000 tested, 0.53% active. HEK293 T-REx D2 cells, calcium flux agonist mode. P14416. activation, % at 2 µM;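 active = activation over 3 SD above normal in the single-dose calcium agonist read, cut at about 30% in these data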; also: 0% is about no effect
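Agonism is scored from calcium flux in a force-coupled, inducible HEK293 cell line expressing D2, read kinetically for 180 s after compound addition against dopamine controls.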
Starred values were filed as active, the others as inactive; u = inconclusive; x = no result given. Hits are enriched below; roughly 2.4% of the tested compounds scored in any of these assays.

SMILES | D2 antag | D2 PAM-1 | D2 ag-1 | D2 PAM-2 | D2 ag-2
CC(NC(=O)c1ccc(Cl)cc1)c1nnc(SCc2ccc([N+](=O)[O-])cc2)n1C (centres undefined) | 32.3* | -3.8 | 0.7 | -11.2 | 1.0
COC(=O)c1ccc(NC(=O)CSCc2ccccc2C)cc1 | 34.6* | -0.9 | 0.6 | -9.7 | -0.9
Fc1ccc(-n2cc(CNCCc3ccccn3)c(-c3ccccc3Cl)n2)cc1 | 79.0* | -16.0 | 4.2 | -31.1 | -3.0
CC(=O)N1CCc2c(sc3c2c(=O)n(CCc2ccccc2)c(=O)n3Cc2cccc(C)c2)C1 | x | x | x | -1.4 | x
CN1CCN(CC/C=C2/c3ccccc3Sc3ccc(S(=O)(=O)N(C)C)cc32)CC1 | 80.0* | -35.1 | -3.3 | -23.4 | 0.7
O=c1c2c3c(sc2nc2n1CCCCC2)CCCCC3 | 56.7* | x | x | 8.3 | 0.3
COc1ccccc1CNC(=O)c1cn(C)c2ccc(S(=O)(=O)N3CCC(C)CC3)cc2c1=O | x | x | x | 1.9 | 0.2
CC1CCC(Nc2nc3c(-c4ccc(Cl)cc4)nnn3c3ccccc23)CC1 (centres undefined) | x | x | x | -1.5 | 0.8
CCOC(=O)c1ccc(NC(=O)CC2C(=O)N(c3ccc(F)cc3)C(=O)N2Cc2ccc3c(c2)OCO3)cc1 (centres undefined) | x | x | x | -13.6 | -0.4
COc1cccc(C(=O)Nc2cccc(C(=O)OCc3cc(=O)n4nc(C5CC5)sc4n3)c2)c1 | x | x | x | 2.3 | -0.5
Cc1ccc(NC(=S)NC2CCN(Cc3ccccc3)CC2)cc1 | 83.7* | -34.5 | -1.5 | -16.7 | 0.3
CCN1CCN(c2nc3ccccn3c(=O)c2/C=C(\C#N)S(=O)(=O)c2ccccc2)CC1 | 33.6* | -21.3 | -8.4 | -4.6 | -0.6
Cc1ccc(S(=O)(=O)N(C)C)cc1NC(=O)CSc1nc2ccccc2[nH]1 | 30.8* | -35.4 | 0.8 | -23.3 | -1.8
Clc1ccc(-c2ccc(CN3CCCCC3)o2)cc1 | 78.2* | -66.1 | -2.9 | -27.7 | 0.5
COc1ccccc1CN=c1c([N+](=O)[O-])nn(-c2ccc3c(c2)OCCO3)n1O | 8.3 | 128.8* | u | 4.8 | -1.1
Cc1cccc(S(=O)(=O)NCCc2cn3ccccc3n2)c1 | 32.0* | -5.7 | 4.0 | -4.8 | -2.5
Cc1ccn2c(Nc3ccc4c(c3)OCO4)c(-c3ccc(C)o3)nc2c1 | x | x | x | -4.7 | -0.1
Cc1cc2ccccc2n1-c1ccc(C(=O)N2CCC(C(=O)NCc3ccc(F)cc3)CC2)s1 | x | x | x | -4.1 | 0.0
COc1ccccc1N1CCN(C(=O)C2CCN(S(=O)(=O)c3cnc[nH]3)CC2)CC1 | x | x | x | -1.6 | -0.6
COc1ccc(S(=O)(=O)c2cn(Cc3ccccc3)c3cc(N4CCCC4)c(F)cc3c2=O)cc1 | x | x | x | 3.6 | -0.5
O=C(c1ccco1)N1CCN(C(=O)C2CCN(S(=O)(=O)c3cnc[nH]3)CC2)CC1 | 51.6* | -19.0 | -1.9 | 13.1 | 0.6
Cc1oc2ncn(CC(C)C)c(=O)c2c1C(=O)Nc1cc(F)ccc1F | x | x | x | 3.8 | -0.1
N/C(=N\OC(=O)c1ccc(Br)cc1)c1ccccc1 | -6.2 | 13.3 | 6.1 | 2.3 | -0.1
COc1ccc(OC)c(CN2CCN(Cc3cc(=O)oc4cc(O)ccc34)CC2)c1 | 33.7* | -17.2 | -0.3 | -25.9 | 0.9
O=C(NCCN1CCOCC1)C12CC3CC(C1)CC(c1ccccc1)(C3)C2 | 38.4* | -9.9 | 0.5 | 0.6 | -0.5
SMILES | D2 antag | D2 PAM-1 | D2 ag-1 | D2 PAM-2 | D2 ag-2
CC(C)(C)N(Cc1ccccc1)C(=O)COC(=O)C1CCN(c2ccc(C(F)(F)F)cn2)CC1 | -17.5 | -14.9 | -6.3 | 59.1* | 0.0
COc1ccccc1CNS(=O)(=O)c1ccc2c(c1)oc(=O)n2C | -2.4 | -0.1 | 1.6 | -6.1 | 1.4
CCN(CC(=O)Nc1ccccc1C(F)(F)F)C(=O)c1ccc2c(=O)n3c(nc2c1)CCC3 | -6.1 | 2.0 | 0.7 | 8.2 | 1.2
COc1ccc(C(=O)c2oc3ccccc3c2NC(=O)COc2ccccc2)cc1 | x | x | x | -6.9 | 0.9
CCOc1ccc(NC(=O)CN2CCN(c3ccccc3C)CC2)cc1S(=O)(=O)N1CCCC1 | 34.7* | -27.8 | -0.5 | -26.4 | 0.6
O=C(NCc1ccc(Cl)cc1)C1CCCN(C(=O)c2ccc(Cl)cc2)C1 (centres undefined) | 38.4* | -1.0 | -0.9 | 2.9 | -0.4
Cc1cccc(/C(N)=N/OC(=O)N2c3ccccc3Sc3ccccc32)c1 | -17.6 | 51.4* | u | 6.7 | -0.2
Cc1ccc(NC(=O)C2CCN(S(=O)(=O)c3ccc4c(c3)NC(=O)C(C)S4)CC2)cc1C (centres undefined) | 57.7* | -36.2 | -0.2 | -19.7 | 0.8
Cc1ccc(S(=O)(=O)CCN2CCN(c3ccccn3)CC2)cc1 | -0.7 | -12.4 | 1.0 | -6.3 | 6.2
Cc1cccc(-c2nc3nc(C)cc(NCc4ccccc4Cl)n3n2)c1 | x | x | x | 0.4 | 1.9
COc1ccc(N(C(=O)c2ccccc2OC(C)=O)C(C)C2CC2)cc1 (centres undefined) | 30.5* | -4.2 | -1.9 | -25.4 | -0.7
Cc1onc(-c2ccc(Cl)cc2Cl)c1C(=O)/C=C/N(C)C | 16.2 | -12.5 | -3.7 | -1.3 | -0.1
Cc1cc(C)c(S(=O)(=O)Nn2cnnc2)c(C)c1 | 31.9* | -3.6 | -1.3 | 9.2 | 0.6
Cc1nn(C(=O)c2ccc(Cl)cc2)c(C)c1Sc1ccc(Cl)cc1 | x | x | x | -2.9 | -0.7
COc1ccc(C(=O)Nc2cc(C)c(NC(=O)c3ccccn3)cn2)cc1 | -24.3 | -2.6 | -1.6 | 35.2* | -0.3
COCCNC(=O)CN1C(=O)COc2ccc(Cl)cc21 | 34.7* | -6.2 | -1.2 | -8.3 | 0.6
CCc1nnc(SCc2ccc(OC)cc2)c2cc3sc(C)cc3n12 | x | x | x | -4.0 | 0.7
COc1cccc(-c2c(C(=O)N/N=C(\C)c3ccncc3)nnn2-c2nonc2N)c1 | -10.3 | -10.2 | 2.7 | -5.5 | 0.3
CCOC(=O)C1CCCN(S(=O)(=O)c2ccc(S(N)(=O)=O)cc2)C1 (centres undefined) | -11.1 | 0.3 | 5.4 | 51.2* | 0.8
CCc1ccc(NC(=O)C2CCCN2S(=O)(=O)c2ccc3c(c2)CCCC(=O)N3)cc1 (centres undefined) | x | x | x | -7.4 | -0.6
C=CCc1ccc(OCCCCN2CC(C)CC(C)C2)c(OC)c1 (centres undefined) | 38.5* | -5.6 | -4.8 | -16.1 | -0.3
CC(=O)c1cccc(NC(=O)c2ccc(NC(=O)CC3SC(N4CCCCC4)=NC3=O)cc2)c1 (centres undefined) | -9.0 | 0.7 | 0.7 | 8.4 | -0.5
CC(C)C(NC(=O)c1ccccc1)C(=O)NCC(c1ccccc1)N(C)C (centres undefined) | x | -10.8 | -1.1 | x | x
CC(=O)Nc1c(C(=O)Nc2cccc(C)c2)nnn1-c1ccc(C)cc1 | x | x | x | -13.4 | -0.8
CCc1ccc(-n2nnc(-c3nc(-c4cccs4)no3)c2N)cc1 | x | x | x | 2.4 | 0.7
Cc1ccc(NC(=O)Nc2cc(S(=O)(=O)N(C)C)ccc2C)cc1 | 37.0* | -3.8 | -6.1 | -27.9 | -1.8
